The panel holds about 83,000 compounds, 20% with a hit somewhere; the sample as a whole holds those more often.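 Percent growth is the endpoint: 0 to 100 indicates growth inhibition (40 means 60% inhibition), 0 means no net growth, and negative values indicate cell death.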 Unmarked numbers belong to inactive results. Active and inactive are the calls of the source. How the source made its calls: active means growth percent below 10; inactive means the rest.

The test system of the assay is HL-60(TB) leukemia. The experiment in a line: NCI-60 one-dose screen, 48 h (100 = growth as untreated, 0 = no growth, -100 = all killed). Conditions: 10 µM unless noted.
Consider `C[C@H](C(=O)N[C@@H](Cc1ccc(-c2ccccc2)cc1)C(=O)NC1CC(C)(C)N(C)C(C)(C)C1)c1ccc(-c2ccccc2)c(F)c1`, for which the growth was -61.2% (active).

As for `O=C1/C(=C/c2ccc(F)cc2)COc2ccc(O)c(O)c21`, the growth was -17% (active).

Turning to `COc1cc(/C=C2/C=C(c3ccccc3)N(CCc3ccc(S(N)(=O)=O)cc3)C2=O)cc(OC)c1OC`, the growth was 86.7%.
